Records with an inconclusive call do not appear. Active and inactive are the calls of the source. Unless noted, calls follow the shape of the dose curve; as a rule, active = well fitted curve in the direction sought with a large enough effect in the repeat runs; inconclusive = weak or mixed curves; inactive = no such curve, though single readings can be large; an effect the other way counts as inactive or inconclusive.
What was measured:
[1] = A CellTox Green Cytotoxicity Assay to monitor cytotoxicity in HepG2 cells - 0 hour (AID 1224882); also: nearly all actives have a fitted effect of over 35% in size
In short: (§1)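 HepG2 cells were seeded together with the CellTox Green dye at 600 cells/well, left 5 h at 37 C/5% CO2, then given compounds in DMSO. Fluorescence from dye bound to dead-cell DNA was read repeatedly over 40 h of treatment at 37 C.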

[2] = A CellTox Green Cytotoxicity Assay to monitor cytotoxicity in HEK293 cells - 8 hour (AID 1224884); also: nearly all actives have a fitted effect of over 35% in size
In short: (§2)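 HEK293 cells premixed with CellTox Green dye were seeded at 600 cells/well and left 5 h at 37 C/5% CO2 before pin transfer of 23 nL compound in DMSO. Fluorescence from dye bound to dead-cell DNA was read during 40 h treatment.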

[3] = qHTS RealTime-Glo MT Cell Viability Assay in HepG2 cells - 16 hour (AID 1224885); also: nearly all actives have a fitted effect of over 50% in size
In short: (§3)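 Cell number in HepG2 cultures estimated from NanoLuc luminescence generated by metabolic reduction of a prosubstrate by living cells. The homogeneous, nonlytic format allowed repeated reads at 0, 8, 16, 24, 32 and 40 h of compound exposure.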

[4] = qHTS RealTime-Glo MT Cell Viability Assay in HEK293 cells - 24 hour (AID 1224886); also: top concentration of the series differs between compounds; nearly all actives have a fitted effect of over 50% in size
In short: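 Homogeneous bioluminescent viability format in HEK293 cells (600 cells/well). Following 5 h at 37 C/5% CO2, 23 nL compound was pintooled; the signal was measured repeatedly during 40 h incubation.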

[5] = qHTS RealTime-Glo MT Cell Viability Assay in HEK293 cells - 8 hour (AID 1224887); also: top concentration of the series differs between compounds; nearly all actives have a fitted effect of over 50% in size
In short: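 HEK293 cells mixed with RealTime-Glo reagents (NanoLuc plus cell-permeant prosubstrate) at 600 cells/well, preincubated 5 h at 37 C/5% CO2, then given 23 nL compound in DMSO. Nonlytic luminescence from viable cells was read at 0, 8, 16, 24, 32 and 40 h.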

[6] = A CellTox Green Cytotoxicity Assay to monitor cytotoxicity in HEK293 cells - 16 hour (AID 1224888); also: nearly all actives have a fitted effect of over 35% in size
In short: as §2

[7] = qHTS RealTime-Glo MT Cell Viability Assay in HepG2 cells - 0 hour (AID 1224889); also: nearly all actives have a fitted effect of over 50% in size
In short: as §3

[8] = A CellTox Green Cytotoxicity Assay to monitor cytotoxicity in HepG2 cells - 8 hour (AID 1224890); also: nearly all actives have a fitted effect of over 45% in size
In short: as §1

[9] = qHTS assay to identify small molecule antagonists of the estrogen receptor alpha (ER-alpha) signaling pathway using the BG1 cell line in the presence of 0.1 nM 17-beta-estradiol - cell viability counter screen (AID 1259241); also: nearly all actives have a fitted effect of over 40% in size
In short: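 The cell line endogenously expresses full-length ER-alpha and carries four EREs driving luciferase. Cells are cultured 5 days hormone-free, treated 22 hr with compounds and 0.1 nM estradiol, then viability is read by fluorescence.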

[10] = qHTS assay to identify small molecule antagonists of the androgen receptor (AR) signaling pathway using the MDA cell line in the presence of 0.5 nM R1881 - cell viability counter screen (AID 1259242); also: nearly all actives have a fitted effect of over 45% in size
In short: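 MDA-kb2 cells (human breast carcinoma, stably carrying MMTV-luciferase reporter) were exposed to compounds with 0.5 nM R1881 (final) for 16 hr at 37C, 0% CO2; viability then read as live-cell protease fluorescence (CellTiter-Fluor, 30 min) in the same wells.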

[11] = molecular target: Estrogen receptor (Homo sapiens) (UniProt P03372); assay: qHTS assay to identify small molecule antagonists of the estrogen receptor alpha (ER-alpha) signaling pathway using the BG1 cell line in the presence of 0.1 nM 17-beta-estradiol (AID 1259244); also: nearly all actives have a fitted effect of over 50% in size; also: potency is read from the fitted curve at half-maximal effect
Estrogen receptor (Homo sapiens), sequence (P03372 whole entry, looked up): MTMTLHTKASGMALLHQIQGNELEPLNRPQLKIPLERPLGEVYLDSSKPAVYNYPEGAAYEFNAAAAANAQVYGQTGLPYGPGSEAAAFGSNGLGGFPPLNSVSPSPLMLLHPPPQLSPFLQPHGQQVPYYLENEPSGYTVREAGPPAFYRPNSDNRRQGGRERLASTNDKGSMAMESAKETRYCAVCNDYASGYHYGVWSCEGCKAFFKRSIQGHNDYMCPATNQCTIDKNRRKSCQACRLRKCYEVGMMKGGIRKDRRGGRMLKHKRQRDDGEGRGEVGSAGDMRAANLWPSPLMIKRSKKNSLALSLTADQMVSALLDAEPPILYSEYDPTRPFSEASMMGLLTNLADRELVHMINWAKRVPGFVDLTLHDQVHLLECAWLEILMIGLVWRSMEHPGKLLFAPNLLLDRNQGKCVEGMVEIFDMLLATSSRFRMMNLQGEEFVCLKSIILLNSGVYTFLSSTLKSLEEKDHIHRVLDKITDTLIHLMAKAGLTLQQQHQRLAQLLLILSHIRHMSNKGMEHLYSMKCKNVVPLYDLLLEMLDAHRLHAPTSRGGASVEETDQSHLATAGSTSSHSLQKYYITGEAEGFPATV
In short: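 VM7Luc4E2 cells (endogenous full-length ER-alpha, stable 4xERE-luciferase) were grown 5 days in phenol red-free medium with charcoal-stripped FBS, then exposed 22 h at 37C to compounds plus 0.1 nM (final) 17beta-estradiol; ONE-Glo luminescence read-out.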

[12] = qHTS assay to identify small molecule phospholipidosis (PLD) inducers (AID 1259344; active = well fitted curve in the direction sought with a large enough effect; an effect the other way counts as inactive or inconclusive)
In short: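 HepG2 cells grown on collagen I take up LipidTOX Red while exposed to compound for 24 h; after fixation they are imaged at 20x and pit metrics are extracted.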

[13] = qHTS assay to identify small molecule HDAC inhibitors (AID 1259364); also: top concentration of the series differs between compounds; nearly all actives have a fitted effect of over 45% in size
In short: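 Wild-type HCT-116 cells were plated overnight, exposed to compounds for 2 h at 37 °C, then given HDAC-Glo class I/II luminogenic reagent for 30 min at room temperature before luminescence was read.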

[14] = qHTS assay to identify small molecule HDAC inhibitors - cell viability counter screen (AID 1259365)
In short: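 Viability readout: CellTiter-Glo luminescence. Wild-type HCT-116 cells, 2hr compound treatment following overnight attachment at 37 C.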

[15] = qHTS assay to identify small molecule antagonists of the sonic hedgehog signaling (Shh) pathway - cell viability counter screen (AID 1259367); also: nearly all actives have a fitted effect of over 55% in size
In short: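 After a 4 hr settling period, 3T3 Gli1-Luc cells were treated with DMSO-dissolved chemicals and conditioned medium, kept 24 hr at 37C in 5% CO2, and assayed for viability by CellTiter-Fluor fluorescence following 1 hr reagent incubation.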

[16] = qHTS assay to identify small molecule agonists of the sonic hedgehog signaling (Shh) pathway (AID 1259368; calls by dose curve; also: series mostly up to about 92 µM; nearly all actives have a fitted effect of over 15% in size)
In short: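 NIH/3T3-derived 3T3Gli1-Luc cells carrying a stably integrated Gli1 response element–firefly luciferase reporter were plated, left 4 hr at 37 C, then given compounds in DMSO for 24 hr. Luminescence was read 30 min after adding luciferase reagent.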

[17] = qHTS assay to identify small molecule antagonists of the sonic hedgehog signaling (Shh) pathway (AID 1259369; calls by dose curve; also: nearly all actives have a fitted effect of over 45% in size)
In short: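 NIH/3T3-derived 3T3Gli1-Luc cells with stably integrated Gli1-Luc reporter were preincubated 4hr at 37 C, then given compounds in DMSO plus Shh conditioned medium and incubated 24hr. Firefly luciferase luminescence read after 30min reagent at room temperature.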

[18] = qHTS assay to identify small molecule agonists of the sonic hedgehog signaling (Shh) pathway - cell viability counter screen (AID 1259366); also: nearly all actives have a fitted effect of over 50% in size
In short: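 Viability measured fluorometrically (CellTiter-Fluor, 1hr, 37C) in 3T3 Gli1-Luc reporter cells after 23hr compound exposure within a 24hr incubation at 37C/5% CO2.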

[19] = molecular target: Androgen receptor (Homo sapiens) (UniProt P10275); assay: qHTS assay to identify small molecule antagonists of the androgen receptor (AR) signaling pathway using the MDA cell line in the presence of 0.5 nM R1881 (AID 1259243); also: nearly all actives have a fitted effect of over 50% in size
Androgen receptor (Homo sapiens), sequence (P10275 whole entry, looked up): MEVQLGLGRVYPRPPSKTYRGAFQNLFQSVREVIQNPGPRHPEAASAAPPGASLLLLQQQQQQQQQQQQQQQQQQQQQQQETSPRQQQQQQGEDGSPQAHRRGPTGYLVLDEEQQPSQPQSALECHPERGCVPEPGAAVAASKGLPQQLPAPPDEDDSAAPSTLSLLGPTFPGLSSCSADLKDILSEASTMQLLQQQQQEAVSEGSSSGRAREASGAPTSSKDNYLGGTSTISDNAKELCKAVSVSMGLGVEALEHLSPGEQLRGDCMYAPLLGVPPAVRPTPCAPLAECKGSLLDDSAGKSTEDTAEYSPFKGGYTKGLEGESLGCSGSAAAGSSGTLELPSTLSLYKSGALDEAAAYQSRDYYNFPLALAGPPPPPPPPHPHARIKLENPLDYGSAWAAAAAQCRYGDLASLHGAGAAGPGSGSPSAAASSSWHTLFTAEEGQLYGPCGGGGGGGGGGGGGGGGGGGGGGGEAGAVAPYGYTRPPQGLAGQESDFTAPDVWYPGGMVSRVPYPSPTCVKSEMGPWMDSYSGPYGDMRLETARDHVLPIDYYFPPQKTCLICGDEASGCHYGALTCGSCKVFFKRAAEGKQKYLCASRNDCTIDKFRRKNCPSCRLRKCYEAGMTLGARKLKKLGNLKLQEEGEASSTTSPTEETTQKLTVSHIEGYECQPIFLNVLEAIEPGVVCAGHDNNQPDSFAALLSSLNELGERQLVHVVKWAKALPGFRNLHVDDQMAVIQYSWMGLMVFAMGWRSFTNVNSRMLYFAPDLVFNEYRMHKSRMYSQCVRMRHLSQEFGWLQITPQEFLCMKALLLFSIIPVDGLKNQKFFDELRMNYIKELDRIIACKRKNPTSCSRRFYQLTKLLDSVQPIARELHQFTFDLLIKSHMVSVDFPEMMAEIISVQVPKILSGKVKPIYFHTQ
In short: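 MDA-kb2 human breast carcinoma cells carrying an MMTV-luciferase reporter (AR- and GR-responsive) were plated, rested 5 hr at 37C, dosed with compounds, then stimulated with 0.5 nM R1881 (final) for 16 hr; luminescence was read after ONE-Glo.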

[20] = A CellTox Green Cytotoxicity Assay to monitor cytotoxicity in HepG2 cells - 32 hour (AID 1224883); also: nearly all actives have a fitted effect of over 50% in size
In short: as §1
% is scaled to controls: 0 for no effect and ±100 for the full control effect.

C[N+](C)(C)CCOC(=O)CCC(=O)OCC[N+](C)(C)C
inactive: Potency [1] | Potency [2] | Potency [3] | Potency [4] | Potency [5] | Potency [6] | Potency [7] | Potency [8] | Potency [9] | Potency [10] | Potency [11] | Potency [12] | Potency [13] | Potency [14] | Potency [15] | outcome [16] | Potency [17]

O=C(O)c1nc(Cl)c(Cl)c(Cl)c1Cl
inactive: Potency [1] | Potency [2] | Potency [3] | Potency [5] | Potency [6] | Potency [7] | Potency [8] | Potency [10] | Potency [13] | Potency [14] | Potency [18] | outcome [16]

CCCCCC[C@@H](O)C/C=C\CCCCCCCC(=O)OC
inactive: Potency [1] | Potency [2] | Potency [3] | Potency [4] | Potency [5] | Potency [6] | Potency [7] | Potency [8] | Potency [9] | Potency [10] | Potency [19] | Potency [11] | Potency [13] | Potency [14] | Potency [18] | outcome [16]

CCCCCCCN
inactive: Potency [1] | Potency [20] | Potency [5] | Potency [6] | Potency [7] | Potency [9] | Potency [10] | Potency [11] | Potency [13] | Potency [14] | Potency [18] | Potency [15] | outcome [16] | Potency [17]

NCC(=O)O
inactive: cytotoxicity [1] 6.15% [at 15.8 µM] | cytotoxicity increase [2] 12.2% [at 15.8 µM] | activity change, negative = cytotoxic [3] 8.2% [at 15.8 µM] | activity change, negative = cytotoxicity [4] 3.07% [at 15.8 µM] | activity change [6] -1.23% [at 15.8 µM, hits give high values] | activity change, negative = cytotoxicity [7] 5.3% [at 15.8 µM] | cytotoxicity increase [8] 1.21% [at 15.8 µM] | activity change, negative = cytotoxicity [9] -1.87% [at 19 µM] | viability change, negative = cytotoxic [10] -5.8% [at 19 µM] | Potency [11] | Potency [12] | activity change, negative = inhibition [13] -0.526% [at 19 µM] | activity change, negative = cytotoxicity [14] 4.81% [at 19 µM] | viability change, negative = cytotoxic [18] -1.71% [at 19 µM] | viability change, negative = cytotoxic [15] 1.33% [at 19 µM] | activity change [16] -0.0794% [at 18.9 µM] | activity change, negative = inhibition [17] 20.6% [at 19 µM]

C=C(C)C(=O)OCCOCC
inactive: Potency [1] | Potency [2] | Potency [3] | Potency [4] | Potency [6] | Potency [7] | Potency [10] | Potency [13] | Potency [14] | Potency [15] | outcome [16]
active: Potency [11] 54.7 µM

Source: PubChem BioAssay (Tox21)
